# Measurements: publication PMC5540273 (PLoS ONE, 2017)
# Test system: CAMK1B
# Settings: concentration: 1 μM, replicates: in singlicate; n = 1
# 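Note: KINOMEscan kinase panel screen.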
row,SMILES,%Inh [%]
1,Oc1ccc2ncnc(Nc3ccc(OCc4ccccc4)cc3)c2c1 [GI262866],1
2,FC(F)(F)c1ccc(-c2cc(-c3c[nH]nc3-c3ccccn3)ccn2)cc1 [GW599550],35
3,CCc1nc(-c2cccc(C)c2)c(-c2ccnc(NC(=O)c3ccccc3)c2)s1,0
4,CN1c2ccc(-c3ccc(C(=O)NCCO)cc3)cc2-c2[nH]ncc2S1(=O)=O,23
5,O=C(c1ccc(-c2cc(-c3c[nH]nc3-c3ccccn3)ccn2)cc1)N1CCCC1 [GW792479],0
6,COc1ccc(-c2oc3ncnc(N)c3c2-c2ccc(OC)cc2)cc1 [SB-589132],13
7,CCc1nc(-c2cccc(N(C)S(=O)(=O)c3ccccc3)c2)c(-c2ccnc(Nc3ccc(N4CCN(C(C)=O)CC4)nc3)n2)s1 [GSK1645895],27
8,Fc1cccc(COc2ccc(Nc3ncnc4cc[nH]c34)cc2Cl)c1,7
9,Cl.c1ccc(Cn2ncc3cc(Nc4ncnc5ccccc45)ccc32)cc1 [GW273749],13
10,COC(=O)c1cccc(NC(=O)NCCNc2ccnc(Nc3ccc(F)cc3)n2)c1 [GSK1379883],2
11,Cl.c1ccc(Cn2ccc3cc(Nc4ncnc5ccccc45)ccc32)cc1 [GW275568],34
12,COc1ccc(Nc2nccc(N3CCC(NC(=O)c4cccc(NC(C)=O)c4)C3)n2)cc1 (centres unmarked) [GSK1379732],9
13,Nc1nccc2scc(-c3ccc4c(c3)CCN4C(=O)Cc3cc(F)ccc3F)c12 [GSK2587663],27
14,Fc1ccc(Nc2nccc(-c3c(-c4ccc(Cl)cc4)nn4ncccc34)n2)cc1F [GW829058],13
15,CS(=O)(=O)CCNCc1ccc(-c2ccc3ncnc(Nc4ccc(OCc5ccccc5)c(Cl)c4)c3c2)o1.Cl [GW574783],0
16,Cn1ccc2ncnc(Oc3ccc(NC(=O)Nc4cccnc4)c(Cl)c3)c21,0
17,COc1ccc(NC(=O)c2ccc(-c3cc(-c4nnc(C)o4)ccc3C)cc2)cc1 [GW595885],4
18,NC(=O)c1sc(-n2cnc3ccccc32)cc1OCc1ccccc1F [GSK1024306],31

row,SMILES,%Inh [%]
1,Fc1ccc(-c2ncn(CCCNCc3ccccc3)c2-c2ccncc2)cc1,0
2,CCC(CC)(CC)n1cnc2c(N)ncnc21 [SKF-97620],18
3,N#Cc1ccc(Oc2ccc(Nc3ncnc4cc[nH]c34)cc2Cl)cc1,0
4,O=C(Nc1n[nH]c2nc(-c3ccco3)c(Br)cc12)c1ccc(CN2CCCC2)cc1.O=C(O)[C@H](O)[C@@H](O)C(=O)O [SB-742352],0
5,O=C(NCCCN1CCCC1=O)c1cnc(NCc2cc(Cl)ccc2Cl)nc1NC1CCNCC1,21
6,O=C(Nc1ccccc1)Nc1ccc(Oc2ccc3nccn3n2)cc1,0
7,CCCc1ccc(S(=O)(=O)NC2CCN(c3ccnc(Nc4ccc(OC)cc4)n3)C2)cc1 (centres unmarked) [GSK1379737],0
8,COC(=O)c1c(-c2ccccc2)c2cc(Cl)ccc2c(=O)n1Cc1ccc(S(C)(=O)=O)cc1,0
9,CC(C)N1CCC(n2cnc(-c3ccc(F)cc3)c2-c2ccnc(N)n2)CC1 [SB-223132],0
10,Nc1n[nH]c2nnc(-c3ccccc3)cc12 [SB-517389],38
11,C[C@H]1CC[C@@H](C(=O)Nc2ccccc2)CN1c1cc(-c2ccc3c(N)n[nH]c3c2)nc(N)n1 [GSK2283293],23
12,CN1CCC(n2cnc(-c3ccc(F)cc3)c2-c2ccnc(NC3CCNCC3)n2)CC1 [SB-229482],28
13,Fc1cccc(COc2ccc(Nc3ncnc4sc(-c5ccc[nH]5)cc34)cc2Cl)c1 [GW707818],9
14,O=C(Nc1ccccc1F)NC1CCN(c2ccnc(Nc3ccc(F)cc3)n2)C1 (centres unmarked) [GSK1379722],0
15,Clc1ccc(-c2cc(-c3c[nH]nc3-c3ccccn3)ccn2)cc1 [GW681251],0
16,COc1cc2ncnc(Nc3ccc(OCc4ccccc4Br)c(Cl)c3)c2cc1OC.Cl [GI261590],21
17,Cl.Cl.c1ccc(-c2cc3ccncc3cc2OC2CCNCC2)cc1 [GSK1122999],0
